Structures are written as SMILES. This is part of a sample that, as a whole, favours compounds with a hit. Of some 83,000 tested, about 20% had one in any assay.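 Negative percent growth values reflect cell death: -40 means 40% of the cells present at the start died, and -100 means all died.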 Unmarked numbers belong to inactive results. The source made the active and inactive calls. How the source made its calls: active means growth percent below 10; inactive means the rest.

Some test systems named below: NCI-H23 lung; NCI-H226 lung; HOP-62 NSCLC; NCI-H460 lung; NCI-H522 lung; A549/ATCC NSCLC; 786-0 renal; COLO 205 colon; DU-145 prostate; K-562 leukemia; MALME-3M melanoma; MDA-MB-231 breast; RXF 393 renal; SF-268 CNS; SF-295 CNS; SF-539 CNS; UACC-257 melanoma; M14 melanoma.
Holding throughout (assay): NCI-60 one-dose screen, 48 h (100 = growth as untreated, 0 = no growth, -100 = all killed)
Common to all, as to details: 10 µM unless noted

On to `COc1cc(C2CC(c3ccccc3)=NN2C=O)ccc1Oc1ccnc2cc(Cl)ccc12` (centres undefined), for which the growth in the test with NCI-H23 lung was 36.7%; with NCI-H226 lung, 46.6%; with HOP-62 NSCLC it was 74.2%; in the test with NCI-H460 lung, 73.8%; in the test on NCI-H522 lung, 42.7%; with A549/ATCC NSCLC, 56%. Also, the growth with 786-0 renal was 79.9%; with COLO 205 colon, 101%; with DU-145 prostate it was 77.9%; in the test on K-562 leukemia, 51.1%; with MALME-3M melanoma, 52.7%; in the test on MDA-MB-231 breast it was 74.6%. Also, the growth with RXF 393 renal was 98.9%; with SF-268 CNS, 65.6%; in the test on SF-295 CNS, 43.3%; in the test on SF-539 CNS, 79.8%; with UACC-257 melanoma, 31.6%.
For `Cc1ccc(C)c(NC(=O)c2sc3c(=O)[nH]cnc3c2C)c1`, the growth with NCI-H23 lung is 93.4%; with NCI-H226 lung, 106%; in the test on HOP-62 NSCLC it was 80.8%; with NCI-H460 lung it was 81.9%; in the test with NCI-H522 lung, 64.9%; in the test on A549/ATCC NSCLC, 74.6%. Also, the growth is 89.9% with 786-0 renal; 83.3% in the test on COLO 205 colon; 108% with DU-145 prostate; 29.6% in the test on K-562 leukemia; 62.6% in the test on MALME-3M melanoma; 97.4% with MDA-MB-231 breast. For the same compound, the growth in the test on RXF 393 renal is 90.1%; in the test on SF-268 CNS, 101%; with SF-295 CNS, 73.3%; in the test with SF-539 CNS, 94.2%; with UACC-257 melanoma, 94.5%; in the test with M14 melanoma, 57.8%.
With `CC1=CC(=O)OC1C/C=C(\C)CCC1[C@@]2(C)CCC[C@@](C)(C(=O)O)C2CC[C@@]1(C)O` (some centres undefined), the growth with NCI-H23 lung is 68.4%; with NCI-H226 lung, 43.7%; in the test with HOP-62 NSCLC, 51.7%; in the test on NCI-H460 lung it was 9.27% (active); in the test on NCI-H522 lung, 59.3%; in the test with A549/ATCC NSCLC it was 29.3%. For the same compound, the growth in the test on 786-0 renal is 54.6%; in the test on COLO 205 colon, 86.7%; in the test on DU-145 prostate, 36.8%; in the test with K-562 leukemia it was 28.4%; in the test with MALME-3M melanoma, 58.4%; in the test on MDA-MB-231 breast, 34.3%. For the same compound, the growth in the test on RXF 393 renal was 49.2%; in the test with SF-268 CNS it was 71.4%; in the test on SF-295 CNS, 85.5%; in the test with SF-539 CNS, 81.3%; in the test on UACC-257 melanoma it was 48.6%; in the test on M14 melanoma it was 25.7%.
Take `CCCCCCCCCCCC1=NC(C)(C)CN1C(C)C`: the growth was 49.8% with NCI-H23 lung; 89.1% in the test with NCI-H226 lung; 54.6% with HOP-62 NSCLC; 50.4% with NCI-H460 lung; 43% in the test on NCI-H522 lung; 61.1% in the test on A549/ATCC NSCLC. In addition, the growth in the test with 786-0 renal is 54.5%; in the test on COLO 205 colon, -53.7% (active); with DU-145 prostate, 68.9%; in the test with MALME-3M melanoma, 59.8%; with MDA-MB-231 breast, 53.7%; with RXF 393 renal it was 5.65% (active). The growth was 71.9% in the test with SF-268 CNS; 62.6% in the test on SF-295 CNS; 55.6% in the test with SF-539 CNS; -9.06% (active) in the test with UACC-257 melanoma; -26.6% (active) with M14 melanoma.
In the case of `COc1ccc2c(c1)N(Cc1ccc(Cl)cc1)CCC2N1CCCC1=O` (centres undefined), the growth in the test with NCI-H23 lung was 52.7%; in the test with NCI-H226 lung it was 46.5%; with HOP-62 NSCLC it was 52.4%; in the test on NCI-H460 lung, 39.1%; in the test on NCI-H522 lung, 32%; with A549/ATCC NSCLC, 44.4%. Further, the growth with 786-0 renal was 48.6%; with COLO 205 colon, 67.3%; in the test on DU-145 prostate it was 43.9%; in the test with K-562 leukemia, 47.4%; with MALME-3M melanoma, 39.8%; with MDA-MB-231 breast it was 61.8%. Also, the growth was 39.4% in the test on RXF 393 renal; 59.2% with SF-268 CNS; 28.3% with SF-295 CNS; 48.5% in the test on SF-539 CNS; 63.6% with UACC-257 melanoma; 60.9% with M14 melanoma.
Consider `COc1ccc(C(=O)OC2C(OC3C(O)COC(O[C@H]4C[C@H]5[C@@H]6CC=C7C[C@@H](O)CC[C@]7(C)[C@H]6CC[C@]5(C)[C@H]4[C@H](C)C(=O)CCC(C)C)C3OC(=O)C(C)C)OCC(O)C2O)cc1` (some centres undefined), for which the growth with NCI-H23 lung is 43.1%; with NCI-H226 lung, 10.9%; in the test on HOP-62 NSCLC, -14.2% (active); with NCI-H460 lung, 0.329% (active); in the test with NCI-H522 lung it was -46.1% (active); in the test with A549/ATCC NSCLC, 16.1%. Further, the growth is -1.64% (active) in the test on 786-0 renal; -47.9% (active) in the test on COLO 205 colon; 38.4% with DU-145 prostate; -29.8% (active) in the test on K-562 leukemia; 6.67% (active) in the test with MALME-3M melanoma; 36.5% in the test on MDA-MB-231 breast. Further, the growth in the test on RXF 393 renal is -59.4% (active); with SF-268 CNS it was -9.13% (active); in the test with SF-295 CNS, -60.5% (active); in the test with SF-539 CNS, -66.2% (active); in the test on UACC-257 melanoma, -50% (active); with M14 melanoma, -61.4% (active).
In the case of `CS(=O)(=O)c1ccc(C(=O)N/N=C/c2cccc3ccccc23)cc1`, the growth in the test on NCI-H23 lung was 89.6%; in the test with NCI-H226 lung, 83.7%; in the test on HOP-62 NSCLC it was 74.9%; in the test on NCI-H460 lung it was 66.8%; with NCI-H522 lung, 4.48% (active); with A549/ATCC NSCLC, 41.3%. Further, the growth with 786-0 renal is 90.9%; in the test with COLO 205 colon it was 85.7%; in the test on DU-145 prostate it was 88.8%; with K-562 leukemia, 27.8%; in the test on MALME-3M melanoma it was 69.7%; with MDA-MB-231 breast it was 97.1%. Also, the growth in the test on RXF 393 renal is 99.3%; with SF-268 CNS, 85.7%; in the test with SF-295 CNS it was 76%; in the test on SF-539 CNS, 89.3%; in the test with UACC-257 melanoma it was 41.1%.
Regarding `C[Si](C)(C)C(c1ccccc1)c1ccccc1`, the growth with NCI-H23 lung was 99.5%; with NCI-H226 lung it was 113%; in the test with HOP-62 NSCLC, 105%; in the test with NCI-H460 lung, 106%; in the test on NCI-H522 lung, 98.2%; with A549/ATCC NSCLC, 91.1%. Besides, the growth was 110% in the test on 786-0 renal; 105% with COLO 205 colon; 102% with DU-145 prostate; 86.7% with K-562 leukemia; 90.2% with MALME-3M melanoma; 123% in the test on MDA-MB-231 breast. In addition, the growth in the test on RXF 393 renal was 126%; in the test on SF-268 CNS, 104%; with SF-295 CNS, 109%; with SF-539 CNS, 111%; in the test with UACC-257 melanoma, 109%; in the test with M14 melanoma it was 108%.
As for `CC(=O)Oc1c(Cl)c(Cl)c(Cl)c(Cl)c1Cl`, the growth is 95.3% in the test on NCI-H23 lung; 103% with NCI-H226 lung; 95.9% with HOP-62 NSCLC; 105% in the test with NCI-H460 lung; 90.2% in the test on NCI-H522 lung; 85.9% in the test on A549/ATCC NSCLC. Besides, the growth in the test on 786-0 renal was 100%; in the test with COLO 205 colon, 106%; in the test with DU-145 prostate, 105%; with K-562 leukemia, 101%; with MALME-3M melanoma, 91.7%; with MDA-MB-231 breast, 86.3%. Moreover, the growth in the test with RXF 393 renal was 116%; in the test on SF-268 CNS, 96.1%; in the test with SF-295 CNS, 97.7%; in the test with SF-539 CNS, 86.3%; in the test with UACC-257 melanoma, 94.1%; with M14 melanoma, 105%.

These data come from PubChem BioAssay (NCI).
